Experimental data reported in PubChem BioAssay AID1347075 (National Center for Advancing Translational Sciences (NCATS), 2019).
Hit rate of the full screen: of about 400,000 compounds, about 5,500 (1.4%) were called active. Not shown: some 9% with an inconclusive outcome. Many of the other results were omitted from the sample, so actives are more common in it than they were. Values without a mark were called inactive. Calls come from the whole dose curve; as a rule, active = well fitted cell-killing curve with a large enough effect; inconclusive = small, poorly fitted or top-dose-only effect, or effect the other way; inactive = flat fitted curve, though single readings scatter.

Assay: qHTS assay for MDR1-selective chemotherapeutics: Primary screen using the parental adenocarcinoma cell KB-3-1; note: nearly all actives have a fitted effect of over 60% in size
Details: KB-3-1 viability, CellTiter-Glo ATP luminescence, 72 h; series mostly up to 46.1 µM; activity change, negative = cytotoxic: at the top concentration
Text: A prime difficulty in effectively treating cancer is the development of cellular resistance to multiple structurally unrelated anticancer drugs, a phenomenon known as multidrug resistance (MDR). […] Numerous strategies to overcome P-gp-mediated MDR have been explored, including the design of drugs that evade recognition and efflux, and development of inhibitors to block efflux and restore drug accumulation. […] An alternative approach is to exploit resistance by identifying drugs that target MDR cells over the non-resistant parental cells from which they were selected. […] The development of MDR1-selective agents represents a new strategy for resolving multidrug resistance, as it remains a long-standing clinical challenge for cancer chemotherapy.
Our goal is to identify compounds that selectively kill P-gp-expressing MDR cells. We will identify MDR1-selective compounds by comparing toxicity of compounds in the screening library against parental, drug-naive (KB-3-1) adenocarcinoma cells as well as their drug-selected MDR sub-line (KB-V1). The differential toxicity of compounds against these two cell lines will be used to identify MDR1-selective compounds, whose cytotoxicity is potentiated, rather than diminished, by P-gp expression. This assay will be utilized to conduct a quantitative high-throughput screen (qHTS) in collaboration with the NIH Chemical Genomics Center to identify selective agents, and probe hits arising from the screen will be validated using secondary assays and characterized through a well-established follow-up research program. This screen was run against the entire NCGC library collection of about 400,000 compounds.
NIH Molecular Libraries Probe Production Network [MLPCN]
NIH Chemical Genomics Center [NCGC]
PI: Michael Gottesman PhD, National Cancer Institute, NIH
Briefly, 5 microL of media containing either KB-3-1 cells (columns 1-2, 4-48) are dispensed into Greiner white, treated solid-bottom 1536-well assay plates (media-only control is added to column 3). Compounds are then transferred via Kalypsys pin tool equipped with 1536-pin array (10 nL slotted pins, V&P Scientific, San Diego, CA). Following addition of compound, the plates are incubated at 37 degrees C for 72 hours. CellTiter-Glo (2.5 µL/well) is then added, and the plates are read in a ViewLux reader (Perkin-Elmer, clear luminescence filter, 1 second exposure, 1x binning) following a 10 minute incubation. All cells are dispensed in DMEM phenol-red free media containing 10% FBS.
Library plates were screened starting from the lowest and proceeding to the highest concentration. Vehicle-only plates, with DMSO being pin-transferred to columns 5-48, will be inserted uniformly at the beginning and the end of each library in order to monitor and record any shifts in the background, which can be affected by reagent dispensers or loss in enzyme activity over time. Screening data will be corrected, normalized, and concentration-effect relationships will be derived by using publicly-available NCGC, NCATS curve fitting algorithms (http://ncgc.nih.gov/pub/openhts).
% is set by controls: 0 for no effect and ±100 for the full control effect; potency is the fitted concentration of half-maximal effect.

Row | SMILES | Potency | activity change, negative = cytotoxic [%]
1 | Cc1ccc(S(=O)(=O)N2CCN(C)CC2)cc1 |  | 0.612
2 | Cc1[nH]c2ccccc2c1C(=O)C(=O)N(C)c1ccccc1 |  | 0
3 | O=C(NCc1ccccc1Cl)C1=Cc2cc(Br)ccc2OC1 |  | -0.821
4 | Fc1ccc2[nH]c3c(N4CCSCC4)ncnc3c2c1 | 5.17 µM (active) | 
5 | N#C/C=C/N1CCN(Cc2ccc3c(c2)OCO3)CC1 |  | 16
6 | CC(NC(=O)CSc1nc2c(cc1C#N)CN(C)CC2)c1ccccc1 (configuration not stated) |  | -1.09
7 | COc1ccc(CNc2nc(-c3ccc(Cl)cc3)nn2C(=O)c2ccccc2)cc1 |  | -6.28
8 | CCOC(=O)N1CCN(S(=O)(=O)c2ccc(Br)cc2)CC1 |  | -25.8
9 | CCOc1ccccc1NC(=S)N1CCN(c2cccc(C)c2C)CC1 |  | -9.07
10 | CCCS(=O)(=O)N1CCC(n2c(C(F)(F)F)nc3cccnc32)CC1 |  | -14.7
11 | COc1ccccc1CNC(=O)C(Cc1ccccc1)NS(=O)(=O)c1ccc2c(c1)oc(=O)n2C (configuration not stated) |  | 0.116
12 | Cc1ccc(S(=O)(=O)N(CC(=O)Nc2cccc([N+](=O)[O-])c2)Cc2ccc(Cl)cc2)cc1 |  | -5
13 | CC(C)c1ccc(Cn2c(COc3ccccc3)nc3ccccc32)cc1 |  | 2.83
14 | CCOc1ccc(-c2cc3c(=O)n(CC(=O)NCc4ccc(OC)cc4)ccn3n2)cc1 |  | 0.871
15 | COc1ccccc1C(=O)NCCn1cc(SCc2ccccc2Cl)c2ccccc21 |  | -13.7
16 | CCN(CC)c1ccc(NS(=O)(=O)c2cc(-c3cc(C)no3)ccc2C)c(C)c1 |  | -19.5
17 | COc1ccc(Cn2c(-c3ccc(Cl)cc3)c[n+]3ccccc23)cc1 | 3.66 µM (active) | 
18 | CCc1c(C)nc2c(-c3ccccc3)c(C)nn2c1Nc1ccc(NC(C)=O)cc1 |  | -2.98
19 | COc1ccc(Cl)cc1NC(=O)CSc1nc2ccccc2c2nc(-c3ccccc3)nn12 |  | 3.72
20 | CCOc1ccc(CNC(=O)c2ccc3nc(CC)c(CC)nc3c2)cc1OC |  | -9.86
21 | CN(C)c1ccc(/C=N\Nc2ccc([N+](=O)[O-])cc2[N+](=O)[O-])cc1Cl |  | 7.3

Row | SMILES | Potency | activity change, negative = cytotoxic [%]
22 | Cc1cccc2c(=O)cc(CSc3ccccc3NC(=O)C(C)C)[nH]c12 |  | 0
23 | O=C(COc1ccccc1C(=O)Nc1ccccc1)Nc1cccc(F)c1 |  | 1.45
24 | CCn1c2ccccc2c2cc(NC(=O)COc3ccc(C)cc3C)ccc21 |  | -5.72
25 | COc1nc(N=C(N)N)nc2c(C)cccc12 |  | -14.6
26 | Cc1ccc(C)c(OCC(=O)Nc2sc3c(c2C#N)CCCC3)c1C |  | -13.9
27 | CO[C@H]1O[C@@H]2O[C@@]3(C)CC[C@@H]4[C@@H](C)CC[C@@H]([C@H]1C)[C@@]24OO3 |  | 0
28 | Cc1ccc(O)c(/C=N/NC(=O)COc2ccc3c(C)cc(=O)oc3c2)c1 | 18.4 µM (active) | 
29 | CC(=O)OC1=C(C(C)=O)N(Cc2ccccc2)S(=O)(=O)c2ccccc21 |  | -6.94
30 | COc1ccccc1CCNC(=O)C(=O)NCCC1CCCCN1S(=O)(=O)c1cccs1 (configuration not stated) |  | -17.7
31 | CCOc1cc(/C=C(\C#N)c2nc(-c3cccs3)c(NC(C)=O)s2)ccc1O | 8.2 µM (active) | 
32 | CCc1ccccc1OCC(=O)Nc1ccc(C)c(S(=O)(=O)N2CCCCCC2)c1 | 18.4 µM (active) | 
33 | COC(=O)c1c(C)oc(C)c1S(=O)(=O)Nc1ccc(C(C)C)cc1 | 3.26 µM (active) | 
34 | C=C1C=C(C(F)F)n2ncc(C(=O)NCCc3ccccc3OC)c2N1 |  | 0
35 | Cc1ccc2cccc(NC(=O)c3cccc4ccccc34)c2n1 |  | 4.73
36 | Cc1cc(NC(=O)COc2ccccc2C#N)no1 |  | 4.1
37 | COc1ccccc1N1CCN(c2ccc(=O)n(CC(=O)NCc3ccc(OC(C)C)cc3)n2)CC1 |  | -17.2
38 | CCn1c(/C=C/c2ccc([N+](=O)[O-])o2)nc2ccccc2c1=O | 3.26 µM (active) | 
39 | CC(=O)c1cccc(-c2cnc3c(NC=O)cc(-c4ccccc4Oc4ccccc4)cn23)c1 |  | -2.94
40 | COc1ccc(C(=NN)c2ccc(OC)cc2)cc1 |  | 2.52
41 | COc1ccccc1CN1CCC(CNC(=O)c2cnn(-c3cccc(Cl)c3)c2C2CCN(C(=O)OC(C)(C)C)CC2)CC1 |  | -20.3
42 | O=C(c1cnn2c1NC(=C1CC1)C=C2C(F)F)N1CCc2ccccc2C1 |  | 0

Row | SMILES | Potency | activity change, negative = cytotoxic [%]
43 | Cc1cn(C)c(CC(=O)NCc2ccccc2)c1C(=O)O |  | 0.565
44 | COc1ccccc1N1CCN(C(=O)c2ccc(NC3=NC4CS(=O)(=O)CC4S3)cc2)CC1 (configuration not stated) |  | 0
45 | CCOC(=O)c1nc(-c2ccc3c(c2)OCO3)[nH]c1C | 13 µM (active) | 
46 | Cc1ccc(Cc2cnc(NC(=O)/C(C#N)=C/c3ccc(-c4cccc([N+](=O)[O-])c4)o3)s2)cc1 | 14.6 µM (active) | 
47 | O=C1/C(=C\c2ccccc2Cl)SC(=S)N1CCC(=O)N1CCCc2ccccc21 | 23.1 µM (active) | 
48 | CCN(CC)S(=O)(=O)c1cc(C(=O)Nc2cc(S(=O)(=O)N3CCOCC3)ccc2N2CCCC2)ccc1F |  | -7.07
49 | CCc1ccc2oc(-c3ccc(NC(=O)c4cc5ccccc5o4)cc3)nc2c1 |  | -12.6
50 | CCOc1ccccc1N(CC)C(=O)c1cc2ccc3cccnc3c2[nH]1 |  | -25
51 | Cc1sc2ncn(CC(=O)N3CCN(c4ccc(F)cc4)CC3)c(=O)c2c1S(=O)(=O)N1CCN(c2ncccn2)CC1 |  | -0.197
52 | O=C(O)COc1ccc(/C=N/O)cc1Br |  | 9.66
53 | COCCNC(=O)c1ccc2c(c1)N=C(C)c1cc(C)ccc1S2 | 0.651 µM (active) | 
54 | COc1cc(CNCCSc2nnnn2C)ccc1OCc1c(F)cccc1Cl | 18.4 µM (active) | 
55 | CC(C)CC(=O)NCC(c1ccc2c(c1)OCO2)N1CCN(c2ccc(F)cc2)CC1 (configuration not stated) |  | -5.63
56 | COCCN(Cc1ccco1)C(=O)Cn1ncc2c([nH]c3ccccc32)c1=O |  | 0
57 | COC(=O)c1ccc(S(=O)(=O)N2CCc3ccccc3C2)cc1 |  | 2.98
58 | Fc1ccc(C(Nc2ccc(Cl)c(C(F)(F)F)c2)c2nnc(-c3ccccc3)o2)cc1 (configuration not stated) |  | -5.25
59 | Cc1cc(=O)n(CC(=O)Nc2cccc([N+](=O)[O-])c2)c(-n2nc(C)cc2C)n1 |  | -14.3
60 | COc1ccc(Cn2cc(C(=O)c3ccc(C)cc3)c(=O)c3cc(OC)c(OC)cc32)cc1 |  | 11.2
61 | COc1cccc(-c2nnc(SCCOc3ccc4c(C)cc(=O)oc4c3)o2)c1 |  | 6.22
62 | COc1ccccc1CNC(=O)CCn1c(=O)c2ccccc2n(CC(=O)Nc2cccc(Cl)c2)c1=O |  | 1.39
